Hit rate of the full screen: of about 340,000 compounds, about 3,300 (0.97%) were called active.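 How the source made its calls: active means inhibition above the mean over all tested compounds plus 3 SD (cut at about 30% in these data); inactive means the rest.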 The sample as a whole holds a higher share of actives than the screen did.

Usually inhibition stands for the change of the read-out against control, counted positive when it falls.

The assay addresses Platelet-activating factor acetylhydrolase 2, cytoplasmic (Homo sapiens) (UniProt Q99487). Briefly: inhibition of cytoplasmic PAF acetylhydrolase 2 – biochemical, fluorescence polarization, human, primary screen (AID 492956).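 Further: inhibitors block probe labeling of enzyme so polarization drops; 0% = enzyme with DMSO and 100% = wells lacking PAFAH2 protein.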 The conditions noted are these: recombinant PAFAH2, FP-rhodamine activity probe, at 3.39 µM, hits give high values. (Polarisation of emitted light reports the rotation of a fluorescent probe.)
As for `O=C1NC(=O)N(c2ccccc2)C(=O)/C1=C/c1ccc([N+](=O)[O-])s1`, the inhibition is 38.4% (active).
`CCN1CCN(c2nc3c(c(=O)[nH]2)CCC3)CC1`: the inhibition was 1.82% (inactive).
Next, `CC12CCC3C(CCC4CC(=O)CCC43C)C1CC(=NO)C2=O` (stereo not given): 5.08% (inactive); `CC(Cc1cccs1)NCc1ccc(Cl)cc1` (stereo not given): 4.46% (inactive); `COc1ccc2[nH]c3c(c2c1)CCN[C@H]3C`: -4.46% (inactive).
Next, `COc1cccc(N2C(=O)NC(=O)/C(=C\c3cn(C)c4ccccc34)C2=O)c1`: 53% (active).
On to `O=C(N/N=C/c1c(O)n(C2CC2)c(=S)[nH]c1=O)c1ccccc1Cl`, for which the inhibition was -27.8% (inactive).
Turning to `Cc1cccc(N2C(=O)NC(=O)/C(=C\c3cnn(-c4ccccc4)c3)C2=O)c1`, the inhibition was 38.8% (active).
Next, `COc1ccccc1N=C1SCCCN1C`: 5.93% (inactive); `O=C(Cn1c(=O)n(CC2CS2)c2ccccc21)N1CCCCC1` (stereo not given): -1.23% (inactive); `N=c1ccccn1Cc1ccccc1`: 1.19% (inactive).
Under `C[C@]12CCCCC1=CC(=O)C1C2CC[C@@]2(C)C1C[C@@H](F)[C@@H]2O` (stereo not given in full) stands 2.89% (inactive).
Consider `O=C(COC(=O)c1ccccc1)Nc1ccc(Cl)cc1C(=O)c1ccccc1`, for which the inhibition was 45% (active).
Under `COc1ccc(-n2c(-c3ccccc3)nc3ccccc3c2=O)cc1` stands -4.87% (inactive); under `O=C1NC(=O)N(c2ccc(F)cc2)C(=O)/C1=C/c1ccc2c(c1)CCCN2Cc1ccccc1`, 6.73% (inactive); under `CC12CCC(O)CC1CCC1C2CCC2(C)C(C(=O)CC(O)C(F)(F)F)CCC12` (stereo not given), 2.7% (inactive).
Regarding `CN1CCN(C(=S)SCC(=O)Nc2ccc(Cl)cc2C(=O)c2ccccc2)CC1`, the inhibition was 5.69% (inactive).
On to `CCN1CCN(c2ccc([N+](=O)[O-])cc2C#N)CC1`, for which the inhibition was 9.87% (inactive).
Take `NCCc1ccc(S(=O)(=O)F)cc1`: the inhibition is 86% (active).
Consider `COc1ccc(C(=O)C2CCCN(Cc3ccc(C)s3)C2)cc1OC` (stereo not given), for which the inhibition is 1.55% (inactive).
Next, `C=CCN1C(=O)NC(=O)/C(=C/c2ccc(OCC(=O)Nc3ccc(C)cc3)cc2)C1=O`: 5.48% (inactive); `CCN(CC)C(=O)Oc1ccc(NC(=O)N2CCOCC2)cc1`: 6.33% (inactive).
As for `O=C(CCNS(=O)(=O)c1ccccc1)Nc1ccc(Cl)cc1C(=O)c1ccccc1`, the inhibition is -0.4% (inactive).
Next, `COc1ccc(N2C(=O)/C(=C/c3ccco3)C(=O)NC2=S)cc1`: 59.1% (active); `Cc1ccc(S(=O)(=O)N(C)c2ccc(C(=O)NCC3(N(C)C)CCCCC3)cc2)cc1`: -2.88% (inactive); `Cc1ccnc(-n2c(C)cc(/C=C3\C(=O)NC(=S)N(C)C3=O)c2C)c1`: -2.99% (inactive).
Under `Cc1c(C(=O)O)cccc1-n1c(C)cc(/C=C2\C(=O)NC(=O)N(c3ccc4c(c3)OCO4)C2=O)c1C` stands 14.2% (inactive); under `CC(C)c1ccc(-n2c(O)c(/C=N/N3CCOCC3)c(=O)[nH]c2=S)cc1`, -8.3% (inactive); under `CCc1nc2ccccc2c(=O)n1-c1cccc(OC)c1`, 0.9% (inactive).
Turning to `CC(C)CN1CCN(Cc2ccccc2C(F)(F)F)CC1CCO` (stereo not given), the inhibition was 4.28% (inactive).
